Reference: PubChem BioAssay (NCATS)
Inconclusive results are not listed. Unmarked numbers belong to inactive results. Active and inactive are the calls of the source. Calls follow the shape of the full dose curve.

assay: Primary qHTS for inhibitors of SARS-S pseudo-typed particle cell entry (AID 1479145); conditions: SARS-S pseudotyped particle cell entry, luciferase reporter; series mostly up to 57.1 µM; activity change, negative = inhibition: at the top concentration; also: nearly all actives have a fitted effect of over 45% in size; also: potency is read from the fitted curve at half-maximal effect
% is scaled to controls: 0 for no effect and ±100 for the full control effect.

Structure (SMILES)	activity change, negative = inhibition	Potency	outcome
CC(C(=O)O)c1cccc(Oc2ccccc2)c1 (stereo unspecified)	-12.8%		
CCCCN(CCCC)CCCOC(=O)c1ccc(N)cc1	-4.47%		
COc1cc(NS(C)(=O)=O)ccc1Nc1c2ccccc2nc2ccccc12		0.794 µM (active)	
CN1C[C@@H]2C[C@H]1CN2c1cc2c(cc1F)c(=O)c(C(=O)O)cn2C1CC1	-3.75% [at 26.4 µM]		
O=C1CN(/N=C/c2ccc([N+](=O)[O-])o2)C(=O)N1			inactive
O=c1c(C2CC(c3ccc(-c4ccc(Br)cc4)cc3)Cc3ccccc32)c(O)sc2ccccc12 (stereo unspecified)		25.1 µM (active)	
c1ccc2sc(SN3CCOCC3)nc2c1	-29.5%		
Nc1nc(Cl)nc2c1ncn2[C@@H]1O[C@H](CO)[C@@H](O)[C@@H]1F		20 µM (active)	
O=C(O)CCCCC1CCSS1 (stereo unspecified)	-8.31%		

assay: Primary qHTS for Huh7 cytotoxicity: counterscreen for inhibitors of MERS-S pseudotyped particle cell entry (AID 1479147); conditions: cell viability read-out; series mostly up to 57.1 µM; activity change, negative = cytotoxicity: at the top concentration

Structure (SMILES)	activity change, negative = cytotoxicity [%]	outcome
CC(C(=O)O)c1cccc(Oc2ccccc2)c1 (stereo unspecified)	-2.67	
O=C(OOC(=O)c1ccccc1)c1ccccc1		inactive
O=C(C1CCCCC1)N1CC(=O)N2CCCc3ccccc3C2C1 (stereo unspecified)		inactive
NCC[C@H](O)C(=O)N[C@@H]1C[C@H](N)[C@@H](O[C@H]2O[C@H](CN)[C@@H](O)[C@H](O)[C@@H]2O)[C@H](O)[C@@H]1O[C@H]1O[C@H](CO)[C@@H](O)[C@H](N)[C@@H]1O		inactive [at 0.573 µM]
CC(C)[C@H](N)C(=O)OCC(CO)OCn1cnc2c(=O)[nH]c(N)nc21 (stereo partly specified)		inactive
O=C(NCC(O)CO)c1c(I)c(C(=O)NCC(O)CO)c(I)c(N(CCO)C(=O)CO)c1I (stereo unspecified)		inactive
NS(=O)(=O)c1cc(Cl)c(Cl)c(S(N)(=O)=O)c1		inactive
C=CC1=C(C(=O)O)N2C(=O)[C@@H](NC(=O)/C(=N\O)c3csc(N)n3)[C@H]2SC1 (stereo in doubt)	-14.3	
CN1C[C@@H]2C[C@H]1CN2c1cc2c(cc1F)c(=O)c(C(=O)O)cn2C1CC1		inactive [at 26.4 µM]
COC(=O)CCCCC(CCSS/C(CCO)=C(\C)N(C=O)Cc1cnc(C)nc1N)SC(C)=O (stereo unspecified)		inactive
NCc1ccc(S(N)(=O)=O)cc1	3.61	
Cc1cc(O)cc2c1O[C@](C)(CCC[C@H](C)CCC[C@H](C)CCCC(C)C)CC2	-0.826	
Cc1ccc(C(C)C)cc2c(C)ccc1-2		inactive
COc1ccc(C(=O)NCc2ccc(OCCN(C)C)cc2)cc1OC	-5.9	
CC1(C)S[C@@H]2[C@H](NC(=O)C(c3ccccc3)S(=O)(=O)O)C(=O)N2[C@H]1C(=O)O (stereo partly specified)	-10.8	
O=c1c(-c2ccc(O)cc2)coc2cc(O)cc(O)c12	0.515	

Structure (SMILES)	activity change, negative = cytotoxicity [%]	outcome
CC(=O)OC(C)OC(=O)C(C)c1ccc(-c2ccccc2)c(F)c1 (stereo unspecified)		inactive
COc1cc(C(=O)NS(=O)(=O)c2ccccc2C)ccc1Cc1cn(C)c2ccc(NC(=O)OC3CCCC3)cc12		inactive
CO/N=C(/C(=O)N[C@@H]1C(=O)N2C(C(=O)[O-])=C(C[n+]3ccn4ncccc43)CS[C@H]12)c1nsc(N)n1		inactive
NC[C@H]1O[C@H](O[C@H]2[C@H](O)[C@@H](O[C@H]3O[C@H](CO)[C@@H](O)[C@H](N)[C@H]3O)[C@H](N)C[C@@H]2N)[C@H](O)[C@@H](O)[C@@H]1O		inactive [at 5.34 µM]
CC(C)(C)NC[C@H](O)COc1cccc2c1CCCC2=O		inactive
O=c1c(C2CC(c3ccc(-c4ccc(Br)cc4)cc3)Cc3ccccc32)c(O)sc2ccccc12 (stereo unspecified)	3.97	
CCN1C(=O)NC(c2ccccc2)C1=O (stereo unspecified)	2.76	
CC(=O)Oc1cc(C(C)C)c(OCCN(C)C)cc1C	-7.01	
CNC[C@H](O)c1cccc(O)c1	-3.57	
Cc1ccc(C(=O)C(C)CN2CCCCC2)cc1 (stereo unspecified)		inactive
CC(N=C(NC#N)Nc1ccncc1)C(C)(C)C (stereo unspecified)		inactive
Nc1nc(Cl)nc2c1ncn2[C@@H]1O[C@H](CO)[C@@H](O)[C@@H]1F	-30.8	
CC12CCC(CC1)C(C)(C)O2		inactive
Cc1c(C(=O)O)c(O)cc2c1C(=O)c1c(O)c([C@@H]3O[C@H](CO)[C@@H](O)[C@H](O)[C@H]3O)c(O)c(O)c1C2=O		inactive
COC(=O)c1ccc(O)cc1		inactive
OCc1ccc(Cl)cc1Cl		inactive
